# pPAFAH FP inh: inhibitors of human plasma PAF acetylhydrolase (pPAFAH); Q13093; inhibition, % at 3.39 µM; recombinant pPAFAH, FP-rhodamine probe fluorescence polarization; 330,000 tested, 1.5% active;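 active = inhibition above the mean inhibition across the screen plus 3 SD, cut at about 25% in these data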;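 also: inhibitors block binding of the rhodamine activity-based probe so polarization drops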
# DAGLB inhibitor: diacylglycerol lipase beta (human) inhibition. 340,000 tested, 0.059% active. Q8NCG7. AID 504411. HEK293T DAGLB membrane lysate, EnzChek fluorogenic substrate. inhibition, % at 5.17 µM; in the data active = inhibition above about 34%
# Target sequence (Q8NCG7 whole entry, looked up): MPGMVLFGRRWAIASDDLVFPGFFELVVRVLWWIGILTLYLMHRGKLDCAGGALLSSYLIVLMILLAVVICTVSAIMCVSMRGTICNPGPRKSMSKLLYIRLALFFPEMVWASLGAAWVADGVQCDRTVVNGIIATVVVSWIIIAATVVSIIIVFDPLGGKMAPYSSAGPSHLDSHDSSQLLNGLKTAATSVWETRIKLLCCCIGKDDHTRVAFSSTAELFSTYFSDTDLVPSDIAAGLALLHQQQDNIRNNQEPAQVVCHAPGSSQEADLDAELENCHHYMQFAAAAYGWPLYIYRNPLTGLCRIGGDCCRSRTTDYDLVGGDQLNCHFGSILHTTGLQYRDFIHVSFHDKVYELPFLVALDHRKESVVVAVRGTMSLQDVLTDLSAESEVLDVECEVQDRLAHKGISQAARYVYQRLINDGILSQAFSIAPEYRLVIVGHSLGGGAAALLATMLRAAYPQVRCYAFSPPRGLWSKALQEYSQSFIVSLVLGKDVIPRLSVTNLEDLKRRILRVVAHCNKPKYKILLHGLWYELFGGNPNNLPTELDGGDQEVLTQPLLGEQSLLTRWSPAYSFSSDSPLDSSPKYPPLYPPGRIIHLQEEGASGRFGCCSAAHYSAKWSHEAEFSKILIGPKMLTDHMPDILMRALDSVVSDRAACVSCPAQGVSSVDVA
# PAFAH1B3 FP inh: blocks human PAF acetylhydrolase 1B catalytic subunit 3; Q15102; inhibition, % at 3.39 µM; AID 492972; 340,000 tested, 0.28% active; recombinant PAFAH1B3, FP-rhodamine probe, fluorescence polarization;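 active = inhibition above the screen-wide average of all tested compounds plus 3 SD, cut at about 25% in these data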
# PAFAH2 inh: PAFAH2 (human) inhibition. inhibition, % at 3.39 µM. Q99487. 340,000 tested, 0.99% active. recombinant PAFAH2, FP-rhodamine activity probe, fluorescence polarization. AID 492956;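 active = inhibition above the mean over all tested compounds plus 3 SD, cut at about 30% in these data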;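 also: inhibitors block probe labeling of enzyme so polarization drops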
# PAFAH1B2 FP inh: inhibitors of human PAFAH1B2. recombinant PAFAH1B2, FP-rhodamine activity probe, fluorescence polarization. 340,000 tested, 1.2% active. inhibition, % at 3.39 µM;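 active = inhibition above the mean of all tested compounds plus 3 SD, cut at about 24% in these data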
# ATG4B inh: blocks human ATG4B protease cleavage of LC3 substrate; Q9Y4P1; inhibition, % at 8.33 µM; 340,000 tested, 0.51% active; ATG4B cleavage of LC3-PLA2, NBD-HPC fluorescence, 1 h; in the data active = inhibition above about 40%
# A number is an active result; . = inactive; / = no result given; + = active, no number. In the library only some 3% were active in any assay of this set; here they are far more common.
SMILES,pPAFAH FP inh,DAGLB inhibitor,PAFAH1B3 FP inh,PAFAH2 inh,PAFAH1B2 FP inh,ATG4B inh
O=C(NCCC1CCCCN1S(=O)(=O)c1ccccc1)C(=O)NCc1ccc(F)cc1 (stereo not drawn),.,.,.,.,27,.
Cn1cccc1/C=N/NC(=O)c1ccccn1,.,.,.,.,.,.
CC(=O)/C(=N\Nc1ccccc1)Oc1ccc(Br)cc1,.,/,/,/,/,.
Cc1ccccc1NS(=O)(=O)c1ccc(C(=O)N2CCN(c3ccccn3)CC2)cc1,26.4,.,.,.,.,.
CC(CN1CCN(C/C=C/c2ccccc2)CC1)c1ccccc1 (stereo not drawn),.,.,.,.,.,.
CC(C)CC(=O)N1CCN(Cc2ccc(C(F)(F)F)cc2)CC1,.,.,.,.,.,.
O=C(CNS(=O)(=O)c1ccccc1)OCC(=O)c1ccc(F)cc1,.,.,.,.,.,.
C[C@@H]1CN([C@@H](C)CO)C(=O)CCCn2nncc2CO[C@@H]1CN(C)C(=O)Nc1ccc(N2CCN(C)CC2)cc1,/,.,/,/,/,/
Cc1ccc(S(=O)(=O)c2nc(S(=O)(=O)c3ccc(C)cc3)c(N3CCN(CCO)CC3)s2)cc1,26,.,.,.,.,.
CN1CCN(S(=O)(=O)c2cccc(C(=O)Nc3cc(C(N)=O)cc(C(N)=O)c3)c2)CC1,.,.,.,.,25.1,.
CC(C)NC(=O)NC(=O)COC(=O)c1ccc(OC(F)(F)F)cc1,.,.,.,.,.,.
Cc1noc(C)c1CSCC(=O)Nc1ccccc1N1CCCCC1,.,.,.,.,29.5,/
COC(=O)c1cc(NC(=O)c2cccc(C(F)(F)F)c2)c(=O)oc1C/C=N/OCc1cccc(Cl)c1Cl,27,.,.,.,.,.
CCc1cc(=O)oc2cc(C)cc(OCC(=O)N[C@@H](CSCc3ccccc3)C(=O)O)c12,.,.,.,.,.,.
NC(=O)C1CCCN(S(=O)(=O)c2ccc(Br)cc2)C1 (stereo not drawn),.,.,.,.,28,.
Cc1ccc(S(=O)(=O)N2[C@@H](c3ccccc3)C(C(=O)O)=CC[C@H]2c2cccc(C)c2)cc1,.,.,.,.,38,.
CCC(C)CCCCCCCCCCC(=O)O (stereo not drawn),.,.,.,.,48,.
O=C(NN1C(=O)/C(=C/c2cc([N+](=O)[O-])ccc2O)SC1=S)c1ccccc1O,.,/,/,/,/,/
Cc1cccc(NC(=O)Cn2cnc3ccc(S(=O)(=O)N4CCC(C)CC4)cc3c2=O)n1,.,.,.,.,24,.
O=c1c2ccccc2[nH]c2ccccc12,.,.,.,.,.,.
Cc1ccc(CNC(=O)CO/N=C/c2ccc(C(C)(C)C)cc2)cc1,.,.,.,.,28.8,.
CC(=O)c1ccccc1NC(=O)c1ccc(N2CCCC2=O)cc1,.,.,.,.,.,.
CCC(=O)Nc1ccccc1C(=O)N1CCOCC1,.,.,.,.,.,.
Cc1ccc(N=C2NC(=O)/C(=C/c3cccn3C)S2)c(C)c1,25.3,.,.,.,.,.
COCCNC(=S)Nc1ccc(Cl)c(Cl)c1,.,.,.,.,.,.
SMILES,pPAFAH FP inh,DAGLB inhibitor,PAFAH1B3 FP inh,PAFAH2 inh,PAFAH1B2 FP inh,ATG4B inh
O=C(COC(=O)c1c[nH]c2ccccc12)Nc1cccc(F)c1,25.1,.,.,81.3,.,.
COCCn1c(C)cc(C2=NNC(=Nc3ccc(Cl)cc3Cl)SC2)c1C,.,.,.,.,.,.
CCN(C(=S)Nc1cccnc1)c1ccccc1,.,.,.,.,.,.
COc1ccc(CCNS(=O)(=O)c2ccc(Cl)cc2)cc1OC,.,.,.,.,.,.
O=C(Nc1nc2ccccc2[nH]1)C12CC3CC(CC(C3)C1)C2,.,.,.,.,29,.
CCC(C(=O)c1ccc2ncccc2c1)c1ccccc1 (stereo not drawn),.,.,.,.,25,.
CC(=O)Nc1ccc(NC(=O)C(C)c2cccc(C(=O)c3ccccc3)c2)cc1 (stereo not drawn),30,.,.,.,.,.
COc1ccc(O)c(C(=O)c2cc(SCC(=O)O)c3nc4sc5c(c4c(=O)n3c2)CCCC5)c1,28,.,.,.,.,.
O=S(=O)(c1ccc(Cl)cc1)N1CCN(c2ccc(N3CCOCC3)nn2)CC1,.,.,.,.,26.4,.
O=C(c1ccc(COc2ccc(Br)cc2)o1)N1N=C(C(F)F)CC1(O)C(F)F (stereo not drawn),.,.,.,.,29,.
CCN(Cc1ccccc1)S(=O)(=O)c1ccc(C(=O)N(CCCN(C)C)c2nc3cc(C)cc(C)c3s2)cc1,.,.,.,.,.,.
O=C(CCSc1ccc(Cl)cc1)c1ccco1,.,.,.,.,28,.
CSc1ccc(CN2CCN(CC=C(C)C)C(CCO)C2)cc1 (stereo not drawn),25.4,.,.,.,.,.
COC(=O)CCC(=O)OC1(C)C(=O)C2=CN(Cc3ccc4c(c3)OCO4)C(c3ccc(OC)cc3)=CC2=C(Br)C1=O (stereo not drawn),.,.,.,.,.,.
Nc1cccc2c(O)cc(S(=O)(=O)O)cc12,/,.,76.9,66.5,70.5,.
Cc1nc(=S)c2c([nH]1)-c1ccccc1CC21CCCCC1,.,/,/,/,/,.
Cc1cc(OCC(=O)NC2CC2)c2c(C)c(C)c(=O)oc2c1,.,.,.,.,.,.
O=[N+]([O-])c1cc(/C=N\Nc2nc(-c3ccccc3)cs2)ccc1O,31,.,.,32,.,.
Cc1ccc(S(=O)(=O)CCC(=O)OCC(=O)N2c3ccccc3NC(=O)C2(C)C)cc1,.,.,.,.,30,.
CCN(C(=O)CN1C(=O)NC(c2ccccc2)(c2ccc(C)c(C)c2)C1=O)C1CCCCC1 (stereo not drawn),.,.,.,.,26,.
Cc1onc(-c2c(Cl)cccc2Cl)c1C(=O)NCCc1ccncc1,.,.,.,.,.,.
COCCCN(C(=S)NC(=O)c1ccc(C(C)(C)C)cc1)c1c(N)n(Cc2ccccc2)c(=O)[nH]c1=O,.,.,.,.,27,.
CN(C(=O)c1cccc(NC(=O)Cc2cccc(NC(=O)C3CCCN(C(=O)c4ccccc4)C3)c2)c1)C1CC1 (stereo not drawn),/,.,.,.,.,.
CCc1nnc(NC(=O)C2CCCN2C(=O)Nc2ccccc2)s1 (stereo not drawn),.,.,.,.,.,.
COc1ccc(NC(=S)Nc2ccc3nc(C)c(C)nc3c2)cc1,.,.,.,.,.,.
O=C(O)CN1C(=O)C2C3CC(C2C1=O)C1C(c2ccccc2)c2sc(=O)[nH]c2SC31 (stereo not drawn),.,.,.,.,72.0,.
NS(=O)(=O)c1cc2c(cc1Cl)NC(Cc1ccccc1)NS2(=O)=O (stereo not drawn),.,.,.,.,.,.
COc1ccc(N2CCN(C(=O)CCNC(=O)c3ccc(C(C)(C)C)cc3)CC2)cc1,.,.,.,.,64,.

# Screening data: PubChem BioAssay, several laboratories
